Compound activity: PubChem, National Center for Advancing Translational Sciences (NCATS)
SARS PLpro yeast: SARS-CoV PLP inhibition in yeast; hit rate 0.19% among 330,000; S. cerevisiae expressing SARS-CoV PLpro, growth rescue; Potency, µM (highest dose often 32.9 µM), hits mostly activators; also: nearly all actives have a fitted effect of over 55% in size
Pf growth 48h: inhibits P. falciparum growth in the first generation, 48 h | Potency, µM (doses to about 28.7 µM), actives largely listed as inhibitors | P. falciparum luciferase growth in erythrocytes, 48 h | hit rate 5.9% among 310,000; active = well fitted inhibition curve with a large enough effect; inconclusive = small, poorly fitted or top-dose-only effect, or another doubt; inactive = no such curve, though single readings can be large or run the other way
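Read-out is firefly luciferase luminescence from an integrated reporter in P. falciparum, so falling signal marks reduced parasite growth. Infected erythrocytes were at 2% hematocrit and 0.1% parasitemia (final) in Albumax-supplemented RPMI 1640.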
Pf growth 96h: P. falciparum growth inhibition at 96 hour, primary screen for plastid delayed-death inhibitors; P. falciparum luciferase reporter growth, 96 h; Potency, µM (highest dose often 28.7 µM), usual class: inhibitors; hit rate 6.9% among 320,000; active = well fitted inhibition curve with a large enough effect; inconclusive = small, poorly fitted or top-dose-only effect, or another doubt; inactive = no such curve, though single readings can be large or run the other way
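Compounds incubated with erythrocytes infected by luciferase-expressing P. falciparum (2% hematocrit, 0.05% parasitemia final) for 96 hours, 37 C in 5% CO2. Growth inhibition scored as decreased luciferase luminescence.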
Shiga inhibitor: inhibitors of Shiga toxin in Vero cells; Vero cells, Shiga toxin protein synthesis inhibition reporter; inhibition, % at 38.7 µM; hit rate 9.2% among 290,000; in the data active = inhibition mostly above about 28%, no sharp cut-off; inactive = mostly below about 43%
Cycloheximide cs: affects cycloheximide protein synthesis inhibition readout, counter-screen | cell reporter, cycloheximide protein synthesis inhibition counterscreen | max response, % | hit rate 12% among 300,000 | AID 2314; in the data active = max response mostly above about 13%, no sharp cut-off; inactive = mostly below about 14%; also: read at 38.3 µM for the half of the compounds with a filed dose
NS1 inh: inhibitors of influenza NS1 protein function | Potency, µM (titrated, usually from 46.1 µM) | hit rate 0.4% among 270,000; also: actives are rising curves; nearly all actives have a fitted effect of over 50% in size
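Recovery from NS1-induced slow growth read by OD600 in budding yeast switched to galactose assay medium (pH 6.0, -URA) at 1:100 dilution. Compound 23 nl per well; the matching strain lacking NS1 serves as control.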
Numbers stand for hits; . = inactive; ? = inconclusive; / = not tested or not shown; + = active, no number; [ ] = another dose, or the depositor's remark. Shown are actives, neighbours in structure and some others; about 21% of the full set was active somewhere. Unless noted, calls follow the shape of the full dose curve.

SMILES	SARS PLpro yeast	Pf growth 48h	Pf growth 96h	Shiga inhibitor	Cycloheximide cs	NS1 inh
CC(C)CN=C(N)N=C(N)N	/	/	/	/	/	.
COc1ccc(C(=O)Cn2c3ccccc3n3nc(CCC(=O)O)c(=O)nc23)cc1OC	.	/	?	.	.	.
S=C(NCc1ccccc1)NCc1ccccc1Cl	.	.	?	.	.	.
O=C(Nc1cccc(S(=O)(=O)NC2=NCCCCC2)c1)c1cc(-c2ccncc2)nc2ccccc12	.	?	12µM	.	.	/
COc1ccc(NC(=O)CC2Oc3ccccc3NC2=O)c(OC)c1 (centres undefined)	.	.	.	.	.	.
CCOC(CCNC(=O)c1cn(C)c(=O)c2c1c1ccccc1n2C)OCC	.	.	.	.	.	.
Cc1ccc(C(=O)N2CCN(Cc3ccc4c(c3)OCO4)CC2)cc1[N+](=O)[O-]	.	.	.[5.75 µM]	.	.	.
COc1ccc(S(=O)(=O)N/N=C(/C)c2ccco2)cc1	.	.	?	130	56	.
N#Cc1c(N)sc(=S)c2c1CCN(Cc1ccccc1)C2	.	10.4µM	.	.	.	.
CCOC(=O)C1CCN(Cc2ccc(O)c3ncccc23)CC1	?	10.4µM	.	110.2	21.7	.
COc1cc2c(cc1OC)-c1c(OC)c(OC)cc3c1[C@H](C2)[N+](C)(C)CC3	.	?	0.37µM	.	.	.
Cc1c(Cl)cccc1NC(=O)c1ccc(-n2ccnc2)nc1	.	?	?	.	.	.
CCOc1ccc(NC(=O)Nc2nc3ccc(S(C)(=O)=O)cc3s2)cc1	.	.	?	.	.	.
CC1=CS(=O)(=O)CC1SC(=S)N(C)C1CCS(=O)(=O)C1 (centres undefined)	.	.	.	.	.	/
O=C(CNC(=O)c1ccco1)NCC(=O)OCc1ccc(C(=O)Oc2ccc(Cl)cc2)cc1	.	/	?	.	.	.
CC1CCC/C(=C\Nc2ccc3c(c2)OCO3)C1=O (centres undefined)	.	/	.	51.2	32.7	.
CCOc1cc(/C=N/O)ccc1OCc1ccc([N+](=O)[O-])cc1	.	.	.	37	.	.
C1=C(c2ccccc2)Nc2nnnn2C1c1cccs1 (centres undefined)	.	.	.	69	16	.
Cn1cccc1CC(=O)N/N=C\c1c2ccccc2cc2ccccc12	.	.	.	.	.	.
O=C(N/N=C/c1ccccn1)c1ccco1	.	.	.	71	47	.
O=C(C[C@H]1C[C@H](C(=O)N2CCCCC2)[C@@]2(CCc3ccccc3)c3[nH]c4ccc(Cl)cc4c3CCN2C1=O)NCc1ccco1	.	/	/	/	/	/
COC(=O)N=Nc1c(O)[nH]c2ccc(Br)cc12	.	.	.	.	.	.
C#CCNC(=O)C1=C[C@H](c2coc3ccccc3c2=O)[C@@H](CCCO)[C@H](OCC)O1	.	.	.	.	.	.
COC(=O)c1[nH]c2cccc(OC)c2c1NC(=O)CCN1CCC(C)CC1	.	.	1.9µM	.	.	.
CCN1CCN(CCCNC(=O)c2csc3c2CCCCC3)CC1	/	.	14.7µM	.	.	?
SMILES	SARS PLpro yeast	Pf growth 48h	Pf growth 96h	Shiga inhibitor	Cycloheximide cs	NS1 inh
Cc1cccc(Cn2cnc3c(sc4nc(C)cc(C)c43)c2=O)c1	.	.	.	.	.	.
CSc1ccc(CN(C)C(=O)c2cc3ccccc3o2)cc1	.	.	.	87	39	.
Cc1nn(-c2ccccc2)c2c1C(c1ccncc1)C(C#N)=C(N)O2 (centres undefined)	.	.	/	.	.	.
CCOc1ncccc1C(=O)OCC(=O)c1ccc(C)c(C)c1	.	.	.	70	43	/
COc1ccc(CCN(C)C2CCCN(S(=O)(=O)c3ccc(C)cc3)C2)cc1OC (centres undefined)	.	?	?	.	.	.
COc1ccc(NS(=O)(=O)c2cc(NC(=O)C3CCCO3)ccc2N2CCCCC2)cc1 (centres undefined)	.	5.22µM	?	.	.	/
O=C(/C=C/c1ccc2c(c1)OCO2)Nc1nc2ccc(F)cc2s1	.	.	.	63	22	.
Cc1c(C#N)c(NC(=O)CCl)n(Cc2cccs2)c1C	.	10µM	3.3µM	.	.	/
O=C(NNc1nc(-c2ccc(F)cc2)cs1)c1ccccc1	.	5.22µM	8.28µM	.	.	.
COc1ccc(C(=O)Nc2nnc(-c3ccccc3)s2)cc1	.	.	.	.	.	.
Cc1cc2cc(C=C(C#N)C#N)c(Cl)nc2cc1C	.	.	.	+	25.2	.
COc1cc(/C=C2\OC(=O)c3c(OC)cccc32)ccc1O	.	/	?	100.2	79.4	.
N=c1c(C(=O)NC2CCCCC2)cc2c(=O)n3ccccc3nc2n1CCc1ccccc1	.	1.5µM	1.7µM	.	.	.
Cc1ccc(C2(c3noc(CN(C)Cc4cccnc4)n3)CCCC2)cc1	.	?	.	.	.	.
CCc1c2c(nc3ccc4c(c13)OCCO4)-c1nc3ccccc3c(=O)n1C2	/	/	/	.	.	/
C/C(=N\N=C(c1ccccc1)c1ccccc1)c1cccs1	.	.	.	.	.	.
CC1CC1C(=O)Nc1ccc(-c2ccccc2)cc1 (centres undefined)	.	.	13µM	83	45	.
COc1cc(C(=O)NCCSc2ccccc2)cc(OC)c1OC	.	.	10µM	.	.	.
Cc1cc(C(=O)O)c(=O)[nH]c1C	.	.	2.6µM	.	.	.
Cn1c2c(c(=O)n(C)c1=O)C(C(F)(F)F)(C(F)(F)F)N=C(c1ccc(Cl)cc1)N2	.	?	1.5µM	.	.	.
COc1cccc(N=CC2=C(O)CCCC2=O)c1	.	.	.	.	30	/
COc1ccnc(Oc2cc(Cl)cc(Cl)c2)c1C#N	.	.	.	.	.	.
Nc1ccc(-c2nc3ncccc3o2)cc1	.	.	?	31	34	.
Cc1ccc(N=Nc2c(C)[nH]n(C(N)=S)c2=O)cc1C	.	?	.	157.6	26.0	.
NS(=O)(=O)c1ccc(CCNC(=O)CCCC2=NS(=O)(=O)c3ccccc3N2)cc1	.	.	5.22µM	.	.	.
SMILES	SARS PLpro yeast	Pf growth 48h	Pf growth 96h	Shiga inhibitor	Cycloheximide cs	NS1 inh
CC(C)(C)c1cc(C(=O)N/N=C/c2cc3c(cc2Br)OCO3)n[nH]1	.	?	?	.	.	.
N=c1c(C(=O)NC2CCCCC2)cc2c(=O)n3ccccc3nc2n1Cc1ccco1	.	3.7µM	.	.	.	.
Cc1ccc(NC(=O)NC2CC(=O)N(c3ccc4c(c3)OCCO4)C2)cc1F (centres undefined)	.	.	?	/	/	/
Cc1nn(-c2ccccc2)c(Cl)c1/C=N/O	.	.	?	.	.	.
CC(=O)c1ccccc1Oc1cc(NN2CCCCC2)c([N+](=O)[O-])cc1[N+](=O)[O-]	.	.	?	.	.	.
CSC1=N/C(=C/c2cccnc2)C(=O)N1Cc1ccc(Cl)cc1	.	6.6µM	?	.	44	.
O=S(=O)(NCCc1cn2ccccc2n1)c1cccs1	.	.	.	.	19.6	.
CCN(CC)CCC(c1ccc2c(c1)OCO2)c1c(O)cc(OC)cc1OC (centres undefined)	.	1.5µM	2.9µM	.	.	.
